Assay results as given in PubChem BioAssay AID652053 (Broad Institute, 2013).
Among all 1,300 compounds or so, about 930 (72%) were called active.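 Rule for the calls: active = fitted curve reaches 40% activation signal increase at or below the top valid tested concentration in every replicate test; inconclusive = replicate tests disagree in their calls; inactive = all replicate tests inactive, including effects opposite the expected signal rise.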 The set was probably picked from earlier hits. The list is a sample of the results. Measured potencies and affinities stand elsewhere.

Test: miR-122 inhibitors in Huh7 reporter cells, dose response, cell-based, Huh7 psiCHECK-miR122, Renilla luciferase, cherry-pick (AID 652053)
Conditions: 48 h; series mostly up to 35 µM

outcome, inactive:
CCOc1ccc(N2C(=O)c3cccnc3C2Nc2ccc(F)cc2)cc1 (stereo not given), O=C(Nc1ccc2c(c1)OCCO2)C1CCN(S(=O)(=O)c2ccccc2)CC1, CCCC(=O)Nc1nc2ccc(NC(=O)c3c(F)c(F)c(OC)c(F)c3F)cc2s1, O=C(NC(=S)NCc1ccc2c(c1)OCO2)c1ccccc1, Cc1ccc(S(=O)(=O)N(C)C[C@@H]2Oc3ccc(NC(=O)Nc4ccc5c(c4)OCO5)cc3CC(=O)N([C@@H](C)CO)C[C@@H]2C)cc1, CC1CCN(S(=O)(=O)N2CCC(C(=O)NCCc3ccccc3)CC2)CC1, Cc1cc(C)cc(N(CC(=O)N2CCC(C)CC2)S(=O)(=O)c2ccccc2)c1, Fc1ccc(CSc2nnc(-c3cccnc3)o2)cc1, CC(C)CC#Cc1ccc2c(c1)O[C@@H](CN(C)C(=O)C1CCC1)[C@@H](C)CN([C@H](C)CO)S2(=O)=O, C[C@H](CO)N1C[C@H](C)[C@@H](CN(C)S(C)(=O)=O)Oc2cc(C#Cc3ccccc3)ccc2S1(=O)=O, C[C@H](CO)N1C[C@H](C)[C@H](CN(C)C(=O)Nc2cccc3ccccc23)Oc2ccc(N(C)C)cc2CC1=O, COC(=O)CCCCCC(CCC(=O)OC)NC(C)=O (stereo not given), CC(C)NC(=O)COC(=O)c1ccc(NS(=O)(=O)c2ccc3c(c2)OCCO3)cc1, COC(=O)C[C@H]1CC[C@@H]2[C@@H](COc3ccc(NS(=O)(=O)c4ccc(C)cc4)cc3C(=O)N2C)O1, COC(=O)C[C@H]1CC[C@H]2[C@H](COc3ccc(NS(=O)(=O)c4ccc(C)cc4)cc3C(=O)N2C)O1, COC(=O)C[C@@H]1CC[C@@H]2[C@@H](COc3ccc(NS(=O)(=O)c4ccc(C)cc4)cc3C(=O)N2C)O1, COC(=O)C[C@@H]1CC[C@H]2[C@H](COc3ccc(NS(=O)(=O)c4ccc(C)cc4)cc3C(=O)N2C)O1, O=C(COC(=O)c1cccc(NS(=O)(=O)/C=C/c2ccccc2)c1)Nc1ccccc1OC(F)F, CN(C)S(=O)(=O)NC(c1ccccc1)c1ccccc1, Cc1noc(C)c1S(=O)(=O)N(C)C[C@@H]1Oc2c(NC(=O)C3CCCCC3)cccc2C(=O)N([C@H](C)CO)C[C@@H]1C, C[C@H](CO)N1C[C@H](C)[C@@H](CN(C)S(=O)(=O)c2cccs2)Oc2c(NC(=O)C3CCOCC3)cccc2C1=O, COCC(=O)N1[C@H](CO)[C@H](c2ccccc2)[C@@H]1CNC(=O)c1ccccn1, COCC(=O)NC[C@H]1N[C@H](CO)[C@@H]1c1ccc(C2=CCCCC2)cc1, O=C(COC(=O)c1c2c(nc3ccccc13)CCN(Cc1ccccc1)C2)Nc1c(F)cccc1F, O=C(O/N=C1\CCS(=O)(=O)c2sccc21)c1ccccc1, CCCCNC(=O)CN1C(=O)NC2(CCOc3ccccc32)C1=O (stereo not given), O=C(c1ccccc1F)N1C[C@H]2[C@@H](c3ccccc31)[C@@H](CO)N2C(=O)C1CCCC1, O=C(NC[C@@H]1[C@H](c2ccccc2)[C@@H](CO)N1C(=O)C1CC1)NC1CCCC1, O=C(Nc1ccccc1F)N1C[C@@H]2[C@H](c3ccccc31)[C@@H](CO)N2C(=O)C1CCCC1, CCC(=O)N1[C@H](CO)[C@@H]2c3ccccc3N(C(=O)c3ccccc3F)C[C@@H]21, O=C1CCCS(=O)(=O)c2ccccc21, Cc1ccc2nc(C)c(C)nc2c1N, CNC(=O)[C@@]1(C)C=C[C@@H](Cc2ccccc2)N1C(=O)OC, O=C(Cc1cccs1)Nc1ccc(S(=O)(=O)N2CCCCC2)cc1, Cc1ccc(S(=O)(=O)Nc2ccc3c(c2)CC(=O)N([C@H](C)CO)C[C@H](C)[C@@H](CN(C)Cc2ccc(C(=O)Nc4ccccc4N)cc2)O3)cc1, Cc1ccc(S(=O)(=O)Nc2ccc3c(c2)CC(=O)N([C@@H](C)CO)C[C@@H](C)[C@@H](CN(C)Cc2ccc(C(=O)Nc4ccccc4N)cc2)O3)cc1, Cc1ccc(S(=O)(=O)Nc2ccc3c(c2)CC(=O)N([C@H](C)CO)C[C@@H](C)[C@@H](CN(C)Cc2ccc(C(=O)Nc4ccccc4N)cc2)O3)cc1, Cc1ccc(S(=O)(=O)Nc2ccc3c(c2)CC(=O)N([C@@H](C)CO)C[C@H](C)[C@@H](CN(C)Cc2ccc(C(=O)Nc4ccccc4N)cc2)O3)cc1, CCC(C)(C)n1nnnc1C(c1ccc(C)cc1)N1CCC(C)CC1 (stereo not given), C[C@@H]1CN([C@@H](C)CO)C(=O)Cc2cc(NC(=O)Nc3ccc(C(F)(F)F)cc3)ccc2O[C@H]1CN(C)C(=O)Nc1cccc2ccccc12, C[C@H](CO)N1C[C@H](C)[C@H](CN(C)C(=O)Nc2cccc3ccccc23)Oc2ccc(NC(=O)Nc3cccc4ccccc34)cc2CC1=O, C[C@H](CO)N1C[C@H](C)[C@H](CN(C)C(=O)Nc2cccc3ccccc23)Oc2ccc(NC(=O)Nc3ccc(C(F)(F)F)cc3)cc2CC1=O, C[C@@H]1CN([C@H](C)CO)C(=O)Cc2cc(NC(=O)Nc3cccc4ccccc34)ccc2O[C@H]1CN(C)C(=O)Nc1cccc2ccccc12, C[C@H]1CN([C@@H](C)CO)C(=O)Cc2cc(NC(=O)Nc3ccc(C(F)(F)F)cc3)ccc2O[C@@H]1CN(C)C(=O)Nc1cccc2ccccc12, CN(C)S(=O)(=O)c1ccc2c(c1)nc(CCC(=O)NCC1CCCCC1)n2C, O=C(COc1ccc2c(c1)C(=O)CC1(CCCCC1)O2)NCc1ccccc1, CC1(C)N([O-])C(c2cccs2)=C[N+]1=O, C[C@H]1CN([C@@H](C)CO)C(=O)Cc2cc(NC(=O)Nc3cccc4ccccc34)ccc2O[C@H]1CN(C)C(=O)NC1CCCCC1, C[C@@H]1CN([C@H](C)CO)S(=O)(=O)c2ccc(C3=CCCCC3)cc2O[C@@H]1CN(C)Cc1ccccc1, C[C@@H]1CN([C@H](C)CO)S(=O)(=O)c2ccc(-c3ccccc3)cc2O[C@H]1CN(C)C(=O)C1CCCCC1, COC(=O)C[C@H]1CC[C@@H]2[C@H](COc3ccc(NS(=O)(=O)c4ccc(C)cc4)cc3C(=O)N2C)O1, O=C(c1ccccc1F)N1C[C@H]2[C@@H](c3ccccc31)[C@H](CO)N2C(=O)c1ccc(F)cc1, O=C(c1ccccc1F)N1C[C@H]2[C@@H](c3ccccc31)[C@H](CO)N2C(=O)c1cccnc1, O=C(c1ccccc1F)N1C[C@@H]2[C@H](c3ccccc31)[C@@H](CO)N2C(=O)c1ccc(F)cc1, COc1ccc(N2C(=O)c3cccc4c(N(C)CCO)ccc(c34)C2=O)cc1, O=C(C[C@H]1CC[C@H]2[C@@H](COC[C@H](O)CN2C(=O)Nc2cccc(F)c2)O1)NCc1ccccc1F, C[C@H](CO)N1C[C@H](C)[C@@H](CN(C)Cc2ccc(C(=O)O)cc2)Oc2c(NC(=O)C3CCOCC3)cccc2C1=O, C[C@H](CO)N1C[C@H](C)[C@@H](CN(C)C(=O)Nc2cccc3ccccc23)Oc2c(NC(=O)C3CCOCC3)cccc2C1=O, COC(=O)c1ccc(Cl)c(NC(C)=O)c1, COc1ccccc1CNC(=O)C[C@@H]1CC[C@@H]2[C@@H](COc3ccc(NC(C)=O)cc3C(=O)N2C)O1, Cc1ccc(NC(=O)[C@@H]2CCCN2S(=O)(=O)c2ccccc2F)cc1S(=O)(=O)N1CCOCC1, C[C@@H]1CN([C@H](C)CO)C(=O)Cc2cc(NC(=O)Nc3cccc4ccccc34)ccc2O[C@H]1CN(C)C(=O)NC1CCCCC1, Cc1cccc(OCCCC(=O)Nc2ccc(Cl)c(S(=O)(=O)N3CCOCC3)c2)c1, COC(=O)c1cc(Br)ccc1NC(=O)Nc1ccccc1, COc1ccc2c(c1)C(C)=CC(C)(C)N2S(=O)(=O)c1ccc(Br)cc1, C[C@H](CO)N1C[C@H](C)[C@H](CN(C)S(C)(=O)=O)Oc2ccc(N(C)C)cc2CC1=O, CC(C)NC(=O)N(C)C[C@@H]1Oc2ccc(N(C)C)cc2CC(=O)N([C@H](C)CO)C[C@@H]1C, C[C@H](CO)N1C[C@H](C)[C@H](CN(C)S(=O)(=O)c2ccc(Cl)cc2)Oc2ccc(N(C)C)cc2CC1=O, C[C@H](CO)N1C[C@H](C)[C@H](CN(C)CC2CC2)Oc2ccc(N(C)C)cc2CC1=O, CCCOC(=O)c1[nH]c2c(c1C)C(=O)CC(c1cccs1)C2 (stereo not given), CC(C)N1C(=O)CC(Nc2ccc(N3CCOCC3)cc2)C1=O (stereo not given), CCn1c(SCC(=O)Nc2ccc(N3CCOCC3)cc2)nnc1-c1ccc(OC)cc1, Clc1ccc(CNc2nc(N3CCOCC3)nc(N3CCOCC3)n2)cc1, COc1ccccc1CNC(=O)C[C@@H]1CC[C@H]2[C@@H](COc3ccc(NC(=O)Nc4ccc(F)c(F)c4)cc3C(=O)N2C)O1, CC(C)C(=O)Nc1ccc2c(c1)C(=O)N(C)[C@H]1CC[C@@H](CC(=O)NCC3CC3)O[C@@H]1CO2, COCCNC(=O)C[C@@H]1CC[C@H]2[C@@H](COc3ccc(NC(C)=O)cc3C(=O)N2C)O1, CCCNC(=O)C[C@@H]1CC[C@@H]2[C@H](COc3ccc(NC(=O)Nc4c(C)noc4C)cc3C(=O)N2C)O1, COCC(=O)Nc1ccc2c(c1)C(=O)N(C)[C@H]1CC[C@@H](CC(=O)O)O[C@H]1CO2, COc1ccccc1CNC(=O)C[C@H]1CC[C@H]2[C@H](COc3ccc(NC(=O)Nc4ccc(F)c(F)c4)cc3C(=O)N2C)O1, COc1ccccc1CNC(=O)C[C@@H]1CC[C@H]2[C@H](COc3ccc(NC(=O)Nc4ccc(F)c(F)c4)cc3C(=O)N2C)O1
